Measurements as given in the supplement of paper PMC10849652.
Of roughly 7,900 targets only a part is listed; those with a hit were picked by preference. About 0.6% of all pairs of compound and target were hits.

Tests used:
Experiment in all cases: log2 fold change, soluble protein after heating vs DMSO (PISA); higher = thermal stabilisation; K562 cells, 10 uM, 30 min; active = over 0.2 and 3.5 SD of the protein, either way, in both replicates (recomputed)
erlotinib = compound: C#Cc1cccc(Nc2ncnc3cc(OCCOC)c(OCCOC)cc23)c1 [erlotinib]
In short: (§1)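 K562 cells at 2×10^6 cells/mL were exposed to 10 μM compound for 30 min, then aliquots were heated for 3 min across 48°C-58°C, pooled, and extracted in PBS containing 0.5% NP-40 at 4°C. The supernatant after 21,000xg for 90 min was taken as soluble protein and measured by TMTpro 16plex LC-MS/MS with channel sums equalised. Thermal stability is reported relative to control samples, with values from duplicates. Fold changes are given on a log2 scale.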

[1] = compound: C/C(=N\NC(=O)C1=CC(=CC=C1)S(=O)(=O)N2CCOCC2)/C3=C(C=CC(=C3)Cl)O
In short: as §1

[2] = compound: C1=CC(=C(C=C1Cl)C2=NC3=NC=CN=C3C(=N2)NC4=CC=NC=C4)F
In short: as §1

[3] = compound: C1=CC(=CC=C1C2=NC3=C(N2)C=C(C=C3)C(=O)N)OC4=CC=C(C=C4)Cl
In short: as §1

[4] = compound: C1=CC2=C(C=CC(=C2)/C=C\3/C(=O)NC(=NCC4=CC=CS4)S3)N=C1
In short: as §1

[5] = compound: C1=CC2=NC=CN=C2C=C1/C=C/3\C(=O)NC(=O)S3
In short: as §1

[6] = compound: C1=CC=C(C=C1)C2=NC(=C(N2)C3=CC=NC=C3)C4=CC(=C(C=C4)Cl)O
In short: as §1

[7] = compound: C1=CC=C2C(=C1)C3=NNC4=CC=CC(=C43)C2=O
In short: as §1

[8] = compound: C1CCN(C1)C(=O)NC2=CC=CC(=C2)NC3=NC=C(C(=N3)NCCC4=CN=CN4)Br
In short: as §1

[9] = compound: C1CN(CCC1(CC2=CC=C(C=C2)Cl)N)C3=NC=NC4=C3C=CN4
In short: as §1

IRAK-1-4 Inhibitor I = compound: C1COCCN1CCN2C3=CC=CC=C3N=C2NC(=O)C4=CC(=CC=C4)[N+](=O)[O-] [IRAK-1-4 Inhibitor I]
In short: as §1

ibrutinib = compound: C=CC(=O)N1CCC[C@@H](n2nc(-c3ccc(Oc4ccccc4)cc3)c3c(N)ncnc32)C1 [ibrutinib]
In short: as §1

[10] = compound: CC(=O)c1cnc2ccc(-c3cc(Cl)c(O)c(Cl)c3)nc2c1N[C@H]1CC[C@H](CN(C)C)CC1
In short: as §1

ralimetinib = compound: CC(C)(C)Cn1c(N)nc2ccc(-c3[nH]c(C(C)(C)C)nc3-c3ccc(F)cc3)nc21 [ralimetinib]
In short: as §1

[11] = compound: CC(C)(O)CC(=O)NCCn1ccc2ncnc(Nc3ccc(Oc4cccc(C(F)(F)F)c4)c(Cl)c3)c21
In short: as §1

[12] = compound: CC(C)C1=C2N=C(C=C(N2N=C1)NCC3=CC=CC=C3)NCCCCCCN
In short: as §1

[13] = compound: CC(C)C[C@@H](C=O)NC(=O)[C@H](CC(C)C)NC(=O)[C@H](CC(C)C)NC(=O)OCc1ccccc1
In short: as §1

pinometostat = compound: CC(C)N(C[C@H]1O[C@@H](n2cnc3c(N)ncnc32)[C@H](O)[C@@H]1O)[C@H]1C[C@@H](CCc2nc3cc(C(C)(C)C)ccc3[nH]2)C1 [pinometostat]
In short: as §1

[14] = compound: CC1=C(C(CC(=O)N1)C2=CC=C(C=C2)C(F)(F)F)C(=O)NC3=C(C=C4C(=C3)C=NN4)F
In short: as §1

[15] = compound: CC1=C(C2=C(C=C1)C(=O)C3=CC=CC=C3N2CCCN)C
In short: as §1

Measured: log2 fold change

CPSF1 (UniProt Q10570)
inactive: erlotinib -0.004 | [1] -0.057 | [2] -0.108 | [3] 0.039 | [4] -0.012 | [5] 0.02 | [6] -0.062 | [7] -0.045 | [8] 0.041 | [9] -0.037 | IRAK-1-4 Inhibitor I -0.006 | ibrutinib -0.007 | [10] 0.064 | ralimetinib 0 | [11] 0.036 | [12] -0.009 | [13] 0.075 | pinometostat 0.142 | [14] 0 | [15] -0.093

CMTR1 (UniProt Q8N1G2)
UniProt Q8N1G2, sequence (Q8N1G2 whole entry, looked up): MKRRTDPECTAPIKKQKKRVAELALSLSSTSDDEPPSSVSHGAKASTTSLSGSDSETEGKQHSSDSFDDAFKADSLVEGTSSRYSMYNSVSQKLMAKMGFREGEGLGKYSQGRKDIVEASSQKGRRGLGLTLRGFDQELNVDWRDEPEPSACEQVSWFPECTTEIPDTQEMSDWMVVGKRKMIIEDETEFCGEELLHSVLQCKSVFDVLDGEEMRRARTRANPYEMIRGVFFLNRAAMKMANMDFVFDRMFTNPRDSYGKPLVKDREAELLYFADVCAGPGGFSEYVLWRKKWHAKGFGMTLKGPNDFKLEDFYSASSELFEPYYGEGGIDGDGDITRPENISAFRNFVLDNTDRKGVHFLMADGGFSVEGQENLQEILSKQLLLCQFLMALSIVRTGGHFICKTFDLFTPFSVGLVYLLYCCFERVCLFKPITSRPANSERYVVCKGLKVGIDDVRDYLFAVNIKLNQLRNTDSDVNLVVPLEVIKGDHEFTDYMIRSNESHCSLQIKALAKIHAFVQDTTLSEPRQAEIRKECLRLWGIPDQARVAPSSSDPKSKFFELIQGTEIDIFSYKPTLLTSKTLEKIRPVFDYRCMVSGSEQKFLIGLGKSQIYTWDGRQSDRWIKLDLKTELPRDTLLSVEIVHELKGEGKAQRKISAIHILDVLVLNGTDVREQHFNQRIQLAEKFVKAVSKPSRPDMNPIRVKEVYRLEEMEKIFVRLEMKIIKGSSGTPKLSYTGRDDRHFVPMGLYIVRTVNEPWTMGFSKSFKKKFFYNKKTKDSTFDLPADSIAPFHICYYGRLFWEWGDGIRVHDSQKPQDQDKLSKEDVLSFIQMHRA
inactive: erlotinib -0.005 | [1] 0.105 | [2] 0.031 | [3] 0.013 | [4] 0.048 | [5] 0.012 | [6] 0.012 | [7] 0.036 | [8] 0.01 | [9] 0.018 | IRAK-1-4 Inhibitor I -0.007 | ibrutinib -0.011 | [10] -0.014 | ralimetinib -0.026 | [11] -0.024 | [12] -0.011 | [13] -0.002 | pinometostat -0.029 | [14] -0.007 | [15] 0.169

CRLF3 (UniProt Q8IUI8)
inactive: erlotinib 0.09 | [1] -0.034 | [2] 0.036 | [3] -0.015 | [4] 0.076 | [5] 0.019 | [6] -0.018 | [7] -0.028 | [8] 0.027 | [9] -0.04 | IRAK-1-4 Inhibitor I 0 | ibrutinib -0.047 | [10] -0.079 | ralimetinib 0.008 | [11] -0.122 | [12] -0.166 | [13] 0.013 | pinometostat -0.001 | [14] 0.015 | [15] -0.035

COMMD2 (UniProt Q86X83)
UniProt Q86X83, sequence (Q86X83 whole entry, looked up): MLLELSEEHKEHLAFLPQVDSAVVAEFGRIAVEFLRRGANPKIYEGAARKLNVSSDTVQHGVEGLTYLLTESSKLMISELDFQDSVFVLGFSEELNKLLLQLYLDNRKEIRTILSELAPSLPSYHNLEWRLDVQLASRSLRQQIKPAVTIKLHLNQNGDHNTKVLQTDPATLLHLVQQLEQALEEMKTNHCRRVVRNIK
inactive: erlotinib 0.114 | [1] 0.049 | [2] -0.053 | [3] 0.085 | [4] 0.091 | [5] -0.02 | [6] -0.017 | [7] 0.058 | [8] 0.071 | [9] -0.119 | IRAK-1-4 Inhibitor I -0.009 | ibrutinib -0.038 | [10] -0.119 | ralimetinib -0.023 | [11] -0.179 | [12] -0.271 | [13] 0.007 | pinometostat 0.037 | [14] 0.008 | [15] 0.01

CSTF2 (UniProt P33240)
UniProt P33240, sequence (P33240 whole entry, looked up): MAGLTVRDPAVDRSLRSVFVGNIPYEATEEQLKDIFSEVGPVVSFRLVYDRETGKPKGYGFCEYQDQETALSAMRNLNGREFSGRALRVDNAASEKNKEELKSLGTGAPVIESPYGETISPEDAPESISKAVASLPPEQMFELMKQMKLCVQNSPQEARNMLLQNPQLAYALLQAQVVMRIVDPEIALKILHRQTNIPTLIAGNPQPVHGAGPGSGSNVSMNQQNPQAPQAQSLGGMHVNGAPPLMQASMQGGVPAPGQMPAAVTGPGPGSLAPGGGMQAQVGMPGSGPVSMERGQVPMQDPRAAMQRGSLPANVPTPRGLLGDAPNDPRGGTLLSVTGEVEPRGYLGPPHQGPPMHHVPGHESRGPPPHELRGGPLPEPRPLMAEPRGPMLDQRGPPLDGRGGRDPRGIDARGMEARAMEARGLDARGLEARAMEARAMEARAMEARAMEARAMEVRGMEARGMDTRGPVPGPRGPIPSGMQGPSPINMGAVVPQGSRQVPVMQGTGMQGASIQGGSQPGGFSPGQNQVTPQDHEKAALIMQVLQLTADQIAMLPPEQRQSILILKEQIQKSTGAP
inactive: erlotinib 0.032 | [1] -0.002 | [2] -0.011 | [3] 0.017 | [4] 0.017 | [5] 0.051 | [6] -0.076 | [7] 0.023 | [8] 0.033 | [9] -0.061 | IRAK-1-4 Inhibitor I 0.011 | ibrutinib 0.008 | [10] 0.057 | ralimetinib -0.006 | [11] 0.025 | [12] 0.093 | [13] -0.006 | pinometostat -0.008 | [14] 0 | [15] 0.169

CES2 isoform 4 (UniProt O00748)
UniProt O00748, sequence (O00748 whole entry, looked up): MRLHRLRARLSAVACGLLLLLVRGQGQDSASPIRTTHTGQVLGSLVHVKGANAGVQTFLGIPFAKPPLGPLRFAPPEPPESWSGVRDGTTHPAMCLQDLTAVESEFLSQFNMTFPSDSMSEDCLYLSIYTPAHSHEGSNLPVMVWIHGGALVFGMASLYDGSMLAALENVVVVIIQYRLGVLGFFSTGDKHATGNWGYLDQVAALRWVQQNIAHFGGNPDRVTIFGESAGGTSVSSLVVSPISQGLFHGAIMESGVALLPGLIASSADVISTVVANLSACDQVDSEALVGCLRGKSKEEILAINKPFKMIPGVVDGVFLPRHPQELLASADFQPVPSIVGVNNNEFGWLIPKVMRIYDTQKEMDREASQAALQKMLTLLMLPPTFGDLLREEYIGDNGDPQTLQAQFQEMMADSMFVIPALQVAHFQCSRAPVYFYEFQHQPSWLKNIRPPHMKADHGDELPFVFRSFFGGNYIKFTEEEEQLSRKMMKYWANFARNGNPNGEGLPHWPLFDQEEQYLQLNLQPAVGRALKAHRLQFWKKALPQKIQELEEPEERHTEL
inactive: erlotinib -0.05 | [1] -0.16 | [2] -0.264 | [3] -0.008 | [4] -0.06 | [5] -0.011 | [6] 0.139 | [7] 0.083 | [8] 0.061 | [9] -0.087 | IRAK-1-4 Inhibitor I -0.005 | ibrutinib 0.077 | [10] 0.038 | ralimetinib 0.006 | [11] 0.012 | [12] 0.045 | [13] 0.06 | pinometostat -0.02 | [14] -0.128 | [15] 0

CRYM-AS1 (UniProt A6NIL9)
inactive: erlotinib 0.13 | [1] -0.214 | [2] 0.027 | [3] 0.23 | [4] 0.089 | [5] -0.725 | [6] 0.024 | [7] 0.073 | [8] -0.27 | [9] 0.108 | IRAK-1-4 Inhibitor I 0.13 | ibrutinib 0.172 | [10] -0.017 | ralimetinib -0.063 | [11] -0.108 | [12] -0.088 | [13] 0.168 | pinometostat 0.054 | [14] 0.038 | [15] -0.099

CEMIP2 (UniProt Q9UHN6)
inactive: erlotinib 0.076 | [1] 0.018 | [2] -0.042 | [3] 0.001 | [4] 0.087 | [5] 0.029 | [6] -0.071 | [7] -0.066 | [8] 0.084 | [9] 0.041 | IRAK-1-4 Inhibitor I 0 | ibrutinib 0.096 | [10] -0.045 | ralimetinib -0.023 | [11] -0.026 | [12] 0.122 | [13] 0.11 | pinometostat -0.035 | [14] -0.211 | [15] 0.057

COMT (UniProt P21964)
UniProt P21964, sequence (P21964 whole entry, looked up): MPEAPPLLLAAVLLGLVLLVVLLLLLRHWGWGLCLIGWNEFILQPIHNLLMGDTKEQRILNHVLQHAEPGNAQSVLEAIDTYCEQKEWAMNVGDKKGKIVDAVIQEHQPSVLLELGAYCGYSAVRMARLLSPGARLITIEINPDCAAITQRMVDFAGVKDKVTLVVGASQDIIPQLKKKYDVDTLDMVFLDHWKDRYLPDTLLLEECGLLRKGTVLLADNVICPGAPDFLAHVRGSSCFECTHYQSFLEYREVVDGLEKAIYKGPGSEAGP
inactive: erlotinib -0.026 | [1] 0.076 | [2] -0.015 | [3] -0.08 | [4] 0.023 | [5] 0.012 | [6] 0.026 | [7] 0.029 | [8] 0.031 | [9] -0.059 | IRAK-1-4 Inhibitor I 0.01 | ibrutinib -0.032 | [10] -0.065 | ralimetinib -0.043 | [11] -0.007 | [12] 0.006 | [13] -0.039 | pinometostat -0.024 | [14] -0.068 | [15] 0.053

CHMP4C (UniProt Q96CF2)
UniProt Q96CF2, sequence (Q96CF2 whole entry, looked up): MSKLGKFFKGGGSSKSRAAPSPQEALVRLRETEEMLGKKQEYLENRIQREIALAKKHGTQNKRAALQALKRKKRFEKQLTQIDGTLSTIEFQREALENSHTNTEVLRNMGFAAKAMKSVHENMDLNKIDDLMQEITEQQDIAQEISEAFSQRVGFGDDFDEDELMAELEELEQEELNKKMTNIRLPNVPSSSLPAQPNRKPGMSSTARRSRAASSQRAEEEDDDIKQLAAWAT
inactive: erlotinib 0.036 | [1] 0.06 | [3] -0.025 | [4] 0.054 | [5] 0.134 | [6] -0.064 | [7] -0.043 | [8] 0.058 | [9] 0.034 | IRAK-1-4 Inhibitor I 0.097 | ibrutinib -0.022 | [10] -0.028 | ralimetinib -0.087 | [11] -0.018 | [12] -0.099 | [13] 0.039 | pinometostat -0.095 | [14] 0.021 | [15] -0.019
active: [2] 0.476

COPS4 (UniProt Q9BT78)
inactive: erlotinib -0.002 | [1] 0.061 | [2] 0.13 | [3] -0.004 | [4] 0.036 | [5] -0.006 | [6] 0.054 | [7] 0.024 | [8] -0.009 | [9] -0.002 | IRAK-1-4 Inhibitor I 0.015 | ibrutinib 0.043 | [10] 0.01 | ralimetinib -0.004 | [11] -0.014 | [12] 0.009 | [13] -0.008 | pinometostat -0.048 | [14] -0.019 | [15] 0.028

CNTN4 (UniProt Q8IWV2)
UniProt Q8IWV2, sequence (Q8IWV2 whole entry, looked up): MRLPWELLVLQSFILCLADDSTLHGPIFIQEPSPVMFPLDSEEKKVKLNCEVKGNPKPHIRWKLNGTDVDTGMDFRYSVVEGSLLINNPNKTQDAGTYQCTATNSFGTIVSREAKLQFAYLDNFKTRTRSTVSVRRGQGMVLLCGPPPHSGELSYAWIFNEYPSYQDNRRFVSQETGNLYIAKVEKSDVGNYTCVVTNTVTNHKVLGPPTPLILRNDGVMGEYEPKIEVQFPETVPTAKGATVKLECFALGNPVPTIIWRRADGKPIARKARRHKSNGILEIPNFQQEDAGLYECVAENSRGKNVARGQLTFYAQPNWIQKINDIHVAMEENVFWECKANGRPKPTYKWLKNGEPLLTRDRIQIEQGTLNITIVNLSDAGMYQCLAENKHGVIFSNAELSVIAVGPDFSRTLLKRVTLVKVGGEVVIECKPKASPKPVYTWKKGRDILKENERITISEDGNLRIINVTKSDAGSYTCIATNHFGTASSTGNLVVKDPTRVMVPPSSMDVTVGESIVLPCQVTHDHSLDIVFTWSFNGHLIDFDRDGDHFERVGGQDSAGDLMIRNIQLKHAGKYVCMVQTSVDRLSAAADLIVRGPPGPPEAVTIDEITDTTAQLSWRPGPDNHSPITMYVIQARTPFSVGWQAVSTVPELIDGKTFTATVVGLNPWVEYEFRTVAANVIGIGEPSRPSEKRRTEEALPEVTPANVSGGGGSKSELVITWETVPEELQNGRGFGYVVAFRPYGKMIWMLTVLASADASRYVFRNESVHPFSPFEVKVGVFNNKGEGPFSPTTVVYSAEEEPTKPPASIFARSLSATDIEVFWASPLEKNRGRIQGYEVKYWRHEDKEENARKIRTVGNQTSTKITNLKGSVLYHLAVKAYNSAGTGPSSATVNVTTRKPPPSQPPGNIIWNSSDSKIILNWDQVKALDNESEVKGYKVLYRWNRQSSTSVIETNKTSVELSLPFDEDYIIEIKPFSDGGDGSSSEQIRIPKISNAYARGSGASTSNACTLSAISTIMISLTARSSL
active: [1] -0.641
inactive: erlotinib 0.284 | [2] 0.012 | [3] 0.018 | [4] 0.179 | [5] -0.095 | [6] 0.05 | [7] 0.097 | [8] -0.097 | [9] 0.194 | IRAK-1-4 Inhibitor I 0.049 | ibrutinib 0.023 | [10] 0.065 | ralimetinib 0.025 | [11] -0.108 | [12] 0.195 | [13] 0.044 | pinometostat -0.027 | [14] -0.014 | [15] 0.137

CHEK1 (UniProt O14757)
UniProt O14757, sequence (O14757 whole entry, looked up): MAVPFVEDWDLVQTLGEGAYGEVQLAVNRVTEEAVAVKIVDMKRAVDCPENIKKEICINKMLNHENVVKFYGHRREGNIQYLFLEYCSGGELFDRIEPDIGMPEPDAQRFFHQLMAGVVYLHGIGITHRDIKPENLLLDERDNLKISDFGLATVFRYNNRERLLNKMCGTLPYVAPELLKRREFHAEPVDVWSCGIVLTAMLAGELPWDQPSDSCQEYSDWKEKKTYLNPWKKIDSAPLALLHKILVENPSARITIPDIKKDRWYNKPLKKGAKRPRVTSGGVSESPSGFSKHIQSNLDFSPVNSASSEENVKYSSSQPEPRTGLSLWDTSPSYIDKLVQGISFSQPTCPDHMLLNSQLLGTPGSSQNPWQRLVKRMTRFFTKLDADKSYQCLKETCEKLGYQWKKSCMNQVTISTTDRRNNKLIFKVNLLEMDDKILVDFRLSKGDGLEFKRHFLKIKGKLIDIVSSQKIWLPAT
inactive: erlotinib 0.03 | [1] 0.047 | [2] 0.029 | [3] 0.012 | [4] 0.246 | [5] 0 | [6] -0.026 | [7] -0.099 | [9] -0.089 | IRAK-1-4 Inhibitor I -0.018 | ibrutinib -0.014 | [10] 0 | ralimetinib -0.076 | [11] -0.055 | [12] 0.003 | [13] 0.056 | pinometostat 0.018 | [14] 0.017 | [15] -0.029
active: [8] -0.303

CNOT7 (UniProt Q9UIV1)
UniProt Q9UIV1, sequence (Q9UIV1 whole entry, looked up): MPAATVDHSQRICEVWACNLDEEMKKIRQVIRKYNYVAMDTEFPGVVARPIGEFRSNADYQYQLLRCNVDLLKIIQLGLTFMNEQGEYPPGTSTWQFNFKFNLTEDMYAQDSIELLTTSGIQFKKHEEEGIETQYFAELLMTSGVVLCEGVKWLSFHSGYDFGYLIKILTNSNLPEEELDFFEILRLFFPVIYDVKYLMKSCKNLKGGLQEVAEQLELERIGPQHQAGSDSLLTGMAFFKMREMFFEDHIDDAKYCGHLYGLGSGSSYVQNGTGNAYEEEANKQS
inactive: erlotinib 0.025 | [1] -0.002 | [2] -0.059 | [3] 0.018 | [4] 0.194 | [5] -0.044 | [6] 0.128 | [7] 0.048 | [8] -0.003 | [9] 0.016 | IRAK-1-4 Inhibitor I -0.039 | ibrutinib 0.022 | [10] -0.013 | ralimetinib -0.016 | [11] -0.021 | [12] -0.002 | [13] 0.079 | pinometostat 0.066 | [14] -0.039 | [15] 0.033

CELF2 isoform 3 (UniProt O95319)
UniProt O95319, sequence (O95319 whole entry, looked up): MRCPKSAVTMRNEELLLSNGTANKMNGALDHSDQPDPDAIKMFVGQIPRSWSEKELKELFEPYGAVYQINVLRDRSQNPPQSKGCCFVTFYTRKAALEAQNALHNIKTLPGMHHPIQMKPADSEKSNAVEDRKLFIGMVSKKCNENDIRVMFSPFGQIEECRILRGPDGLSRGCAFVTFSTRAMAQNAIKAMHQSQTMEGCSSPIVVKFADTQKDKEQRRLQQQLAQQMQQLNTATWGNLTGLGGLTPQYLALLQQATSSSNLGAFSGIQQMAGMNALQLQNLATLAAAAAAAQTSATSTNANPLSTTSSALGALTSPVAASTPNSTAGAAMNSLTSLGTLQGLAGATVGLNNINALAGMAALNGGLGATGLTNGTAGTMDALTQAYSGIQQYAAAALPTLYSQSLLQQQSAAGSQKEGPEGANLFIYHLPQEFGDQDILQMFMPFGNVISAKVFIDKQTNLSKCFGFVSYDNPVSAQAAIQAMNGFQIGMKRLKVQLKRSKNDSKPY
active: [15] 0.418
inactive: erlotinib -0.042 | [1] -0.044 | [2] 0 | [3] 0.045 | [4] 0.004 | [5] 0.047 | [6] 0.021 | [7] 0.064 | [8] -0.022 | [9] 0.086 | IRAK-1-4 Inhibitor I 0.009 | ibrutinib -0.022 | [10] 0.009 | ralimetinib 0.055 | [11] -0.003 | [12] -0.015 | [13] 0.249 | pinometostat -0.047 | [14] -0.027
